# Measurements reported in PubChem BioAssay AID686970 (National Center for Advancing Translational Sciences (NCATS), 2013).
# About 6,000 (1.7%) of roughly 360,000 compounds were called active. Not shown: some 8% with an inconclusive outcome. What follows is part of a selection rich in actives, with near analogues and random picks from the rest. Unmarked numbers belong to inactive results. Calls follow the shape of the dose curve; as a rule, active = well fitted cell-killing curve with a large enough effect; inconclusive = small, poorly fitted or top-dose-only effect, or effect the other way; inactive = flat fitted curve, though single readings scatter.
# Assay: qHTS for induction of synthetic lethality in tumor cells producing 2HG: qHTS for the HT-1080-NT fibrosarcoma cell line;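 also: NT is the 2HG producing partner of a matched IDH1 knockdown line; nearly all actives have a fitted effect of over 55% in size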;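 as to activity, negative = less viability: 0% = DMSO-treated cells and -100% = media-only wells without cells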
# Details: HT-1080-NT fibrosarcoma viability, CellTiter-Glo ATP luminescence, 48 h; series mostly up to 46.1 µM; activity, negative = less viability: at the top concentration
# Summary of the method: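 HT-1080-NT fibrosarcoma cells (2HG-overproducing), 750 cells/well in RPMI with 5% FBS, dosed after 2 h and incubated 48 h at 37C. CellTiter-Glo luminescence normalized to DMSO and no-cell wells; concentration-response curves fitted and classed.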
# Potency is read from the fitted curve at half-maximal effect.
Compound,"activity, negative = less viability",Potency
CC1=CC(C)(C)NC(=S)N1c1ccccc1,–,11.2 µM (active)
O=C(COC(=O)/C=C/c1ccc(Cl)cc1)NC1CCS(=O)(=O)C1 (centres undefined),-11.7%,–
COc1cc(/C=N/Nc2nc3ccccc3s2)ccc1O,–,20.6 µM (active)
Oc1ccc(-c2nc3ccccc3nc2-c2ccc(O)cc2O)c(O)c1,-11.5%,–
CCc1nc2ccc(C(=O)Nc3cccc(OC)c3)cn2c1N(CCC(C)C)CCN(C)C,–,18.4 µM (active)
C=CCOc1cccc(C2C(C(=O)c3ccc(C)o3)=C(O)C(=O)N2CCN2CCOCC2)c1 (centres undefined),-5.15%,–
CS(=O)(=O)N1CCCCC1c1cc(C(=O)NCc2ccccc2)no1 (centres undefined),23.6%,–
O=C1c2ccccc2C(c2nc3ccccc3[nH]2)N1c1ccccc1 (centres undefined),6.74%,–
Cc1ccc(-c2nc3c(Cl)cc(C(F)(F)F)cn3c2Cc2cccc(Cl)c2)cc1,14%,–
O=[N+]([O-])c1ccc(Oc2ccc(F)cc2Br)c2ccncc12,–,16.4 µM (active)
CC(C)CCNC(=O)c1[nH]c(C(F)(F)F)nc1-c1ccccc1,0.202%,–
Nc1ncnc2c1ncn2[C@@H]1O[C@H](CNC(=O)[C@H](N)Cc2cccnc2)[C@@H](O)[C@H]1O,19.8%,–
CCCCCCNC(=O)O[C@]12C[C@@H](C(=O)OC)[C@@H](C(=O)OC)C[C@@]1(O)CN(S(=O)(=O)c1ccc(C)cc1)C2,-0.467%,–
O=C(CCC(=O)OCc1ccc(Cl)cc1)Nc1ccccc1,8.34%,–
CCC(=O)N1Cc2cc(C(=O)NCc3cccc(F)c3)nc(-c3cccc(C4=CCCC4)c3)c2[C@H]1CCO,-25.7%,–
Cc1cc(Nc2ccc(C)c(C)c2)n2ncnc2n1,-4.68%,–
O=C(CSCc1ccccc1)Nc1ccccc1,19.4%,–
CNc1cc(-c2c(OC)cccc2OC)ncn1,6.96%,–
COc1cccc(-c2cc(NC(C)=O)c3ncc(-c4cccc(C(C)=O)c4)n3c2)c1,-6.83%,–
CCOC(=O)N1CCN(C(c2ccnc3ccccc23)c2nnnn2-c2c(C)cccc2C)CC1 (centres undefined),-2.12%,–
CC(=O)OCC(C)n1c(=O)c2ccccc2n1C(C)=O (centres undefined),3.8%,–
COc1ccc(C2CC(c3ccccc3)=NN2C(=O)COC(=O)COc2ccccc2)cc1 (centres undefined),5.99%,–
CN(Cc1c(F)cccc1Cl)C(=O)COC(=O)Cn1cnc2ccccc2c1=O,1.04%,–
Cc1cc(NC(=O)CCC(=O)N(c2ccccc2)C(C(=O)NC2CCCC2)c2ccncc2)no1 (centres undefined),17%,–
Cc1cc(C)cc(NS(=O)(=O)Cc2ccccc2)c1,-3.43%,–
CN1C(CC(=O)Nc2ccc(Br)cc2)c2ccccc2CC1(C)C (centres undefined),–,18.4 µM (active)

Compound,"activity, negative = less viability",Potency
O=C(Nc1ccc(F)cc1)C(CCc1ccccc1)N1CCN(CC(=O)N2CCCC2)CC1 (centres undefined),0.926%,–
COc1ccc(CNC(=O)c2nnn(CC(=O)Nc3cc(C)cc(C)c3)c2N)cc1,1.9%,–
CCCOc1ccc(C2NC(=O)NC(c3ccccc3)=C2C(C)=O)cc1OCC (centres undefined),6.35% [at 9.24 µM],–
CCOc1cc(/C=C(\C#N)c2nc(-c3cccs3)c(NC(C)=O)s2)ccc1O,–,3.26 µM (active)
O=C(Nc1cccc(C(F)(F)F)c1)c1ccc(N2CCNCC2)c([N+](=O)[O-])c1,–,16.4 µM (active)
COc1ccc(C(=O)Nc2cccc(S(C)(=O)=O)c2)cc1,5.39%,–
COc1ccc2c(CC(=O)N3CCc4cc(OC)c(OC)cc4C3)coc2c1,2.88%,–
CC(C)(C)C1CCC(=O)N2CCC[C@]2(c2ccccc2)C1 (some centres undefined),0.351%,–
Cc1cc(C)cc(OCC(=O)NCc2cc(C)nc3ccccc23)c1,-3.23%,–
CN(Cc1ccccc1)CC(O)COc1ccc(CNCc2cc3ccccc3s2)cc1 (centres undefined),–,20.6 µM (active)
COc1ccc(NC(=S)NCc2cccs2)c(OC)c1,7.46%,–
CC(=O)Nc1ccc(Nc2c([N+](=O)[O-])cc(S(C)(=O)=O)cc2[N+](=O)[O-])cc1,-24.2%,–
COc1ccc(-c2cc(C)nc3nc(N)nn23)cc1,-2.16%,–
Nc1ncnc2c1ncn2[C@@H]1O[C@H](C(=O)NS(=O)(=O)c2c(Cl)nc3sccn23)[C@@H](O)[C@H]1O,4.2%,–
CCC(CC)C(C(=O)NC1CCCC1)N1CCN(c2cc(C)nc3ccccc23)CC1 (centres undefined),-28.7%,–
COc1ccc(C2CC(c3ccc([N+](=O)[O-])cc3)=NN2C(C)=O)cc1 (centres undefined),-0.435%,–
O=C(O)CC1=C(Nc2ccccc2)C(=O)N(c2ccccc2)C1c1ccc(Cl)cc1 (centres undefined),5.31%,–
O=C(CSc1nc2cccc(F)c2c(=O)n1-c1ccccc1)Nc1ccc2c(c1)CCC2,11.2%,–
COc1cccc(CNC(=O)CN2C(=O)NC(Cc3ccccc3)(c3ccccc3)C2=O)c1 (centres undefined),4.29%,–
COc1cccc(NC(=O)C2(C)CCN2C(=O)CCC2CCCC2)c1 (centres undefined),6.2%,–
COc1ccc2[nH]c(C(=O)N/N=C/c3cc(OC)c(OC)c(OC)c3)cc2c1,-5.09%,–
COc1cccc(CN(C)CC(O)COC(c2ccccc2)c2ccccc2C)c1 (centres undefined),–,23.1 µM (active)
CC[C@]1(O)C[C@@H]2CN(CCc3c([nH]c4ccccc34)[C@@](C(=O)OC)(c3cc4c(cc3OC)N(C)[C@H]3[C@@](O)(C(=O)OC)[C@H](OC(C)=O)[C@]5(CC)C=CCN6CC[C@]43[C@@H]65)C2)C1,–,0.082 µM (active)
Cc1ccc2nc(-c3cccnc3)c(NC3CCCC3)n2c1,1.6%,–
COc1cc(NC(=O)c2[nH]cnc2C(N)=O)cc(C(=O)Nc2cccc(C(F)(F)F)c2)c1,–,18.4 µM (active)
Cc1cc(C)n(-c2nc(C(F)(F)F)nc3ccccc23)n1,-1.68%,–

Compound,"activity, negative = less viability",Potency
CCCNC(=O)C1(C)CCCN(Cc2cccc(C(F)(F)F)c2)C1 (centres undefined),6.04%,–
COc1ccccc1NC(=O)N(O)C1(C#N)CCCCC1,4.03%,–
CCc1nc2ccc(C(=O)Nc3cc(-c4ccccc4)ccc3OC)cn2c1N(CC)CC(=O)N(C)C,-29.7%,–
COC(=O)COc1cccc2c(=O)n(CC(=O)NCCc3ccc(OC)c(OC)c3)ccc12,21.4%,–
Cc1ccc(NC(=S)N(CCCN2CCCC2)Cc2cccn2Cc2ccc(Cl)cc2)cc1,–,23.1 µM (active)
CCn1c(COc2c(C)cccc2C)nnc1SCc1nc2ccccc2c(=O)[nH]1,0.882%,–
Cc1cc(C(C)(C)C)cc(C)c1N,6.3%,–
CCc1nc2ccc(C(=O)NCCNC(C)=O)cn2c1N(CC)Cc1cccc(Br)c1,25.8%,–
CN(C)c1cccc(NC(=O)c2ccc(-c3ccc(F)c(F)c3)c3ccoc23)c1,7.38%,–
CCCCCNC(=O)C(c1ccc(OC)cc1)n1c(=O)c(-c2ccccc2)nc2ccccc21 (centres undefined),-20.5%,–
O=C(O)C1=C(C(=O)O)C2CCC1C2,-0.299%,–
CSc1nnc(NC(=O)c2nc(S(=O)(=O)Cc3ccc(C)cc3)ncc2Cl)s1,–,7.31 µM (active)
O=C(Nc1ccc2c(c1)OCCO2)C(C1CC1)N1CCC(Cc2ccccc2)CC1 (centres undefined),-1.64%,–
COC(=O)COc1cccc2c(=O)n(CC(=O)NCc3ccccc3)ccc12,–,2.59 µM (active)
CC(C)c1ccc(CC(=O)N2CCC2(C)C(=O)NS(=O)(=O)c2ccc(C(C)(C)C)cc2)cc1 (centres undefined),2.38%,–
CCOc1cccc(=O)c2c(C)n(CC3CCCO3)c(C)c12 (centres undefined),-0.086%,–
CC1(Oc2ccc(Cl)cc2)CCN(Cc2csc3ccccc23)C1 (centres undefined),10.5%,–
COc1ccc(CCNC(=S)NC(=O)/C=C/c2ccc(C)cc2)cc1OC,–,6.31 µM (active)
O=C(NC1CCCCC1)C(c1cc2ccccc2o1)n1c(=O)c(-c2ccco2)nc2ccccc21 (centres undefined),-11.5%,–
CC(=O)c1cccc(-c2cnc3c(NC=O)cc(-c4cccc(C(=O)N(C)C)c4)cn23)c1,-31.5%,–
O=C(NCCc1ccccc1)c1cccc(NC(=O)c2ccccc2)c1,-7.31%,–
Cc1ccc(-c2nc3ccc(Cl)cn3c2Cc2ccccc2)cc1,14.8%,–
Cc1cccc(C)c1NC(=O)N1CC(C)OC(C)C1 (centres undefined),2.26%,–
C=C1C=C(C)n2ncc(C(=O)Nc3ccccc3O)c2N1,2.15%,–
Cc1nc(C(F)(F)F)ccc1C(=O)N1CCC1(C)C(=O)NS(=O)(=O)c1ccc(F)cc1F (centres undefined),23.6%,–
CC1(C)OC(=O)C2=C(C[C@@H](C3CC3)O[C@H]2CCc2cccc(Cl)c2)O1,-21.7%,–

Compound,"activity, negative = less viability",Potency
C[C@H]1CN(c2ccc(Br)cc2)C(=O)[C@@H]1CC(=O)Nc1ccc(Br)cc1,-0.873%,–
COC(=O)Cn1c2ccc(C)cc2c2nc(C)sc21,11%,–
CCOc1ccc2[nH]c(=O)c(CN(Cc3nnnn3Cc3ccccc3)CC3CCCO3)cc2c1 (centres undefined),–,6.31 µM (active)
COc1ccc(Nc2cc(C)nc(-n3nc(C)cc3C)n2)cc1,–,1.12 µM (active)
CCC(c1nc2ccccc2[nH]1)n1c(=O)c(-c2cccs2)nc2ccccc21 (centres undefined),-22.6%,–
CC(C)(C(=O)N1CCC1(C)C(=O)NS(=O)(=O)c1ccc(Br)cc1)c1ccccc1 (centres undefined),5.63%,–
CC1(C)CC(N2CCN(C(c3ccccc3)c3ccccc3)CC2)=CC(=[N+]2CCCCC2)C1,–,2.06 µM (active)
C[C@@H]1CN([C@H](C)CO)C(=O)CCCn2cc(nn2)CO[C@H]1CN(C)S(=O)(=O)c1ccc(Oc2ccccc2)nc1,9.83%,–
O=C(CCCOc1ccc(Cl)cc1Cl)NNC(=O)C1CCC1,-13.1%,–
Cc1ccc(CNC(=O)CCNC(=O)Cn2ccc3ccccc3c2=O)cc1,1.01%,–
Cc1cccc(CN2CCN(C3CN(Cc4cn(Cc5cc(C)cc(C)c5)nn4)S(=O)(=O)C3)CC2)c1 (centres undefined),-14%,–
CCc1c(N=O)c(-c2ccccc2)n(O)[n+]1[O-],-3.38%,–
COc1ccc(Br)cc1/C=N/Nc1ccc(Cl)c(C(=O)O)c1,6.6%,–
O=C(Nc1nnc([C@H]2C[C@H](O)[C@@H](CO)O2)s1)c1cccc(Cl)c1,1.95%,–
O=C(O)c1cccc(NC(=O)c2cc(-c3cccc(Cl)c3)nc3ccccc23)c1,10.5%,–
CCN1C(=O)[C@@H]2[C@@H]3CN(S(=O)(=O)c4ccccc4C)[C@@H](c4ccc(Cl)cc4)[C@@H]3C(=O)C[C@@H]2C1=O,0.249%,–
COc1ccc(S(=O)(=O)NCCCc2ccccc2)cc1,8.15%,–
COc1ccc(C(=O)OCC(=O)NCCCc2ccccc2)cc1OC,5.07%,–
CNc1cncc(-c2cccc(C(=O)N3CCOCC3)c2)n1,4.76%,–
Cc1ccc(SCC(=O)NC(=O)NCc2ccco2)c(C)c1,-4.84%,–
CCc1ccc(OCC2c3cc(OC)c(OC)cc3CCN2C(C)=O)cc1 (centres undefined),–,16.4 µM (active)
O=C(NCCS(=O)(=O)N1CCN(c2ccccc2)CC1)c1cc(=O)c2ccccc2o1,0.636%,–
COc1ccc(S(=O)(=O)N2CCCCC2c2cc(C(=O)NCc3ccc(F)cc3)no2)cc1 (centres undefined),3.27%,–
C[C@@H]1CN([C@H](C)CO)S(=O)(=O)c2ccc(C#CC3CCCCC3)cc2O[C@H]1CN(C)C(=O)Cc1ccncc1,-16.2%,–
Cn1c(=N)n(CC(O)c2ccccc2)c2ccccc21 (centres undefined),-3.88%,–
Cc1ccc(Cc2c(-c3ccc(Cl)cc3)nc3c4ccccc4ccn23)cc1,-19%,–
